According to article PMC5540273 (PLoS ONE, 2017):

How the values were obtained:
Details in all cases: concentration: 1 μM, replicates: in singlicate; n = 1
[1] = tested on: TNNI3K
[2] = tested on: T1, TRKA
T1 construct: gene NTRK1

[3] = tested on: TRKB
[4] = tested on: T2, TRKC
T2 construct: gene NTRK3

[5] = tested on: TRPM6
[6] = tested on: TSSK1B
[7] = tested on: TSSK3
[8] = tested on: TTK
[9] = tested on: TXK
[10] = tested on: TYK2(JH1domain-catalytic)
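Also: KINOMEscan kinase panel screen.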

| SMILES | %Inh [1] | %Inh [2] | %Inh [3] | %Inh [4] | %Inh [5] | %Inh [6] | %Inh [7] | %Inh [8] | %Inh [9] | %Inh [10] |
| --- | --- | --- | --- | --- | --- | --- | --- | --- | --- | --- |
| O=C(O)C(F)(F)F.O=c1[nH]ccc2nc(N[C@@H]3CCNC3)nc(Nc3ccc4c(c3)S(=O)(=O)CC4)c12 [GSK2181306] | 11% | 100% | 92.8% | 84% | 38% | 69% | 96.5% | 85% | 26% | 90.8% |
| Cl.N#CCc1ccc(Nc2nccc(Nc3ccc(Oc4ccccc4)cc3)n2)cc1 [GW639905] | 0% | 0% | 39% | 34% | 29% | 6% | 10% | 11% | 36% | 40% |
| COc1cc(Nc2nccc(N3CCC(NS(=O)(=O)c4ccc(NC(C)=O)cc4)CC3)n2)cc(OC)c1OC [GSK1379825] | 40% | 100% | 27% | 15% | 0% | 12% | 25% | 1% | 51% | 75% |
| O=C(Nc1n[nH]c2cc(-c3cccs3)ccc12)C1CC1 [SB-731284] | 0% | 3% | 0% | 3% | 39% | 0% | 7% | 10% | 0% | 28% |
| O=C(Nc1n[nH]c2nc(-c3ccccc3)ccc12)C1CC1 [SB-708999] | 11% | 1% | 0% | 24% | 0% | 0% | 16% | 0% | 5% | 33% |
| O=C1NC(=O)C(c2ccccc2Cl)=C1Nc1cccc(Cl)c1 [SB-342409] | 98.7% | 0% | 0% | 9% | 13% | 100% | 8% | 0% | 33% | 12% |
| NCCC(NC(=O)c1cc(Br)c(-c2ccnc3[nH]ccc23)s1)c1ccccc1.O=C(O)C(F)(F)F.O=C(O)C(F)(F)F (stereo not shown) [GSK1307810] | 2% | 91.4% | 59% | 47% | 0% | 0% | 20% | 25% | 0% | 83% |
| O=C(Nc1n[nH]c2nc(-c3cccc(O)c3)ccc12)C1CC1 [SB-711805] | 0% | 4% | 19% | 24% | 3% | 0% | 0% | 14% | 0% | 18% |
| Cc1ccccc1CC(=O)N1CCc2cc(-c3cn(C)c4ncnc(N)c34)ccc21 [GSK2603346] | 0% | 39% | 14% | 21% | 40% | 0% | 26% | 0% | 0% | 0% |
| CS(=O)(=O)c1cccc(CNc2nc(Nc3ccc4c(c3)CCC(=O)N4)ncc2C(F)(F)F)c1 | 0% | 98% | 92.9% | 73% | 0% | 0% | 0% | 99.6% | 0% | 89% |
| COc1cccc(CC(=O)N2CCc3cc(-c4cn(C)c5ncnc(N)c45)ccc32)c1 [GSK2608899] | 0% | 75% | 28% | 52% | 0% | 29% | 30% | 0% | 0% | 0% |
| CC(C)c1nc(-c2cccc(NS(=O)(=O)c3c(F)cccc3F)c2)c(-c2ccnc(Nc3ccc(N4CCOCC4)nc3)n2)s1.Cl [GSK1723980] | 52% | 61% | 0% | 14% | 27% | 0% | 19% | 61% | 92.7% | 45% |
| COc1ccc(C)c(Nc2ccnc(Nc3ccc(-c4cnc[nH]4)cc3)n2)c1.Cl [GW784041] | 100% | 0% | 0% | 0% | 0% | 10% | 0% | 15% | 15% | 44% |
| Cc1ccc(NC(=O)c2ccnc(N3CCCCC3)c2)cc1-c1ccc(C(=O)NCC2CC2)cc1 [GW775610] | 13% | 58% | 14% | 0% | 0% | 0% | 23% | 0% | 0% | 19% |
| Cc1ccc(NC(=O)c2cccc(N3CCCCC3)c2)cc1-c1ccc(C(=O)NCC2CC2)cc1 [GSK1917008] | 28% | 0% | 0% | 0% | 23% | 28% | 10% | 11% | 7% | 16% |
| Cc1ccc(O)cc1Nc1ccnc2ccc(C(C)(C)C)cc12 [GW856805] | 6% | 37% | 42% | 11% | 21% | 1% | 0% | 17% | 98.9% | 54% |
